Screening results: PubChem, several laboratories
Mcl1 Noxa PPI = Mcl-1/Noxa binding inhibitors, primary screen, biochemical, TR-FRET, 1536-well; Induced myeloid leukemia cell differentiation protein Mcl-1 (Homo sapiens), Q07820; TR-FRET Mcl-1/Noxa peptide binding, 2 h; inhibition, % at 21.7 µM; 1.5% of 220,000 active;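 active means compounds that cut the protein-peptide binding signal by more than 50% relative to plate controls in a single-dose test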;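 further: His-tagged Mcl-1 with rhodamine Noxa BH3 peptide and terbium anti-His antibody; 0% = Mcl-1 plus Noxa peptide wells and 100% = peptide-only wells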
Target sequence (Q07820 whole entry, looked up): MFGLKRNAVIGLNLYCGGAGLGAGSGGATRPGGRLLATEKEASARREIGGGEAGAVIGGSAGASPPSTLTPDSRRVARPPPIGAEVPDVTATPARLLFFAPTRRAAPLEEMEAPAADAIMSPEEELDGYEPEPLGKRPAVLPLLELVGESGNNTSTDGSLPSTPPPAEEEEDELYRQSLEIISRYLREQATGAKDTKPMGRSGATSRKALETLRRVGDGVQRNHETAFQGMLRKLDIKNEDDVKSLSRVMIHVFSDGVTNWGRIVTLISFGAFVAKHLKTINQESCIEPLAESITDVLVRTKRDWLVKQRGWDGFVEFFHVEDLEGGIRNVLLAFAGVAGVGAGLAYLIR
L929 necroptosis = inhibitors of zVAD-triggered necroptosis, primary screen, L929 cells; viability rescue, % at 10 µM; 0.38% of 220,000 active; L929 zVAD necroptosis rescue, ATP luminescence, 24 h; with zVAD 60 µM;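 active means activation, scaled between plate controls, above about 75%, limit read from the data; inactive means activation under that limit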;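 further: 0% = zVAD with DMSO and 100% = DMSO alone without zVAD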
Mcl1-Bid inh = Mcl-1/Bid binding inhibitors, primary screen, biochemical, TR-FRET, 1536-well; Induced myeloid leukemia cell differentiation protein Mcl-1 (Homo sapiens), Q07820; TR-FRET Mcl-1/Bid-Dy647 peptide binding; inhibition, % at 21.7 µM; 0.97% of 220,000 active; AID 1021, 2008;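 active means compounds that cut the binding signal by more than half at the single screening dose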;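 further: His-tagged Mcl-1 with europium anti-His antibody binding Bid BH3 peptide; 0% = Mcl-1 plus peptide wells and 100% = peptide-only wells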
Mcl-1 Bim block = inhibitors of Bim peptide binding to Mcl-1, primary screen, biochemical, bead-based flow cytometry, multiplex; Induced myeloid leukemia cell differentiation protein Mcl-1 (Homo sapiens), Q07820; Bim peptide-Mcl-1 binding; inhibition, % at 10 µM; 0.1% of 190,000 active; in the data active means inhibition above about 40%;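 further: 0% = no compound tracer wells and 100% = peptide blocker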
MCL1 BIM primary = inhibitors of MCL1 binding to BIM-BH3, primary screen, biochemical, fluorescence polarization; 0.68% of 320,000 active; GST-MCL1 / FITC-Bim-BH3 fluorescence polarization; Induced myeloid leukemia cell differentiation protein Mcl-1 (Homo sapiens), Q07820; inhibition, % at 10.9 µM;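 active means inhibition above the mean inhibition of all tested compounds plus 3 SD, set per campaign, cut at about 40% in these data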;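 further: 0% = DMSO wells and 100% = unlabeled Bim-BH3 peptide control; higher means more loss of mP so more displacement of Bim peptide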
TNF death inh = inhibitors of TNF-alpha triggered necroptosis, primary screen, cell-based, Jurkat FADD-/-, single concentration; Jurkat FADD-/- TNF necroptosis rescue, ATP luminescence, 24 h; 0 = TNF only, 100 = no-TNF cells; AID 463075, 2010; 0.068% of 220,000 active; activation (protection from cell death), % at 10 µM;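 active means activation, meaning protection from cell death, of at least 50% relative to plate controls; inactive means activation below 50%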;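 further: necroptosis triggered by 40 ng/mL TNF-alpha added together with compound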
zVAD death conf = inhibitors of zVAD-triggered necroptosis in L929, confirmation, L929 cells, duplicate runs | shares compounds with L929 necroptosis | L929 zVAD-induced necroptosis rescue, ATP luminescence, 24 h | activation (protection from necroptosis), % at 10 µM | 16% of 760 active | AID 463117, 2010;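 active means mean protection from necroptosis of at least 50% over duplicate tests; inactive means mean protection below 50%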;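 further: 0% = cells with zVAD alone and 100% = vehicle cells without zVAD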
* = called active by the depositor; · = no result shown. This is a sample that favours compounds with a hit; in the whole collection about 2.4% have one here.

SMILES | Mcl1 Noxa PPI | L929 necroptosis | Mcl1-Bid inh | Mcl-1 Bim block | MCL1 BIM primary | TNF death inh | zVAD death conf
O=C(CSc1nnc2n1CCCN2C(=S)Nc1ccc(Cl)cc1)c1ccccc1 | 6.9 | 93.0* | -27.0 | -4.0 | -10.4 | 96.0* | 3.1
CCN1CCN(CC(=O)N2N=CCC2c2ccccc2)CC1 (stereo not given) | 20.1 | -0.8 | 12.9 | · | 9.0 | 1.2 | ·
COCCN1CC(C(=O)NCCc2nc(C)c(C)s2)CCC1=O (stereo not given) | · | · | · | · | 3.5 | · | ·
CC1COc2ccccc2N1S(=O)(=O)c1cc(Cl)ccc1Cl (stereo not given) | · | · | · | · | 2.0 | · | ·
O=C(Nc1ccc(F)cc1)Nc1ccc(Cl)cn1 | 1.3 | 75.8* | 13.9 | -4.0 | 2.8 | 12.7 | 23.5
CCOC(=O)CC1CCCCN1Cc1cn(C)nc1-c1ccc2c(c1)OCCO2 (stereo not given) | -1.5 | 0.1 | -24.8 | -1.0 | -1.2 | 2.0 | ·
Cc1ccc(NC(=O)C(OC(=O)c2ccc(C=O)cc2)c2ccccc2)cc1Cl (stereo not given) | -10.3 | 82.5* | -1.6 | -4.0 | 0.2 | 3.0 | 18.9
O=C(c1ccc(F)cc1)C1CCN(C(=O)c2ccccc2F)CC1 | · | · | · | · | 9.2 | · | ·
O=C(NCc1ccc(Cl)s1)C1CCC(=O)N(CCc2cccc(F)c2)C1 (stereo not given) | · | · | · | · | 0.8 | · | ·
CCOc1ccc2nc(NC(=O)C3CCCN(S(=O)(=O)c4cccs4)C3)sc2c1 (stereo not given) | 23.9 | 88.3* | 1.7 | -1.0 | 3.7 | 1.1 | 5.1
CCC(=O)Oc1ccc(-c2cnc3ccccc3n2)cc1 | · | 89.2* | 14.0 | -1.0 | 17.1 | -3.0 | 39.3
CCc1ccc2c(c1)C(=O)C(=O)N2CC(=O)Nc1ccc(NC(=O)c2ccccn2)cc1 | 31.9 | 77.5* | 31.1 | 0.0 | 12.6 | -2.1 | 24.2
CCC(NC(=O)CCl)c1ccc(C)cc1 (stereo not given) | 7.0 | 76.6* | -34.3 | -3.0 | -4.3 | 18.6 | 1.5
C(=N\Nc1ncnc2sc3c(c12)CCC3)/c1ccncc1 | 3.9 | 78.6* | -35.1 | 5.0 | 7.2 | 17.1 | 43.4
Cc1ccc(C2CC(=O)NC(SCC(=O)Nc3nccs3)=C2C#N)cc1 (stereo not given) | 6.5 | 96.0* | -33.9 | -1.0 | -4.6 | 92.4* | 84.7*
NC(=O)c1ccc(NC(=O)COC(=O)c2ccc(Br)o2)cc1 | · | · | · | · | -8.3 | · | ·
Cc1ccc(NC(=S)NCc2ccc(Cl)cc2)c(OC(F)F)c1 | · | · | · | · | 14.4 | · | ·
COc1cc(/C=N/NC(=O)c2ccc3ccccc3c2)ccc1Oc1ccc([N+](=O)[O-])cn1 | 29.8 | 75.8* | -4.8 | -1.0 | -9.6 | 6.1 | 4.3
COc1ccc(C(CC(=O)N2CCN(c3ccccc3)CC2)c2c(OC)cc(OC)c3c(-c4ccccc4)cc(=O)oc23)cc1 (stereo not given) | 3.5 | 0.7 | -48.5 | · | · | -1.0 | ·
COc1ccc(/C=C2\N=C(SC)NC2=O)cc1 | 15.2 | 90.7* | -21.4 | -1.0 | 0.8 | 64.3* | 76.9*
CC(C)c1ccc2oc(=O)cc(CN3CCOCC3)c2c1 | · | · | · | · | 5.7 | · | ·
CCCc1cc(C(=O)Nc2nccs2)cs1 | 4.2 | 98.6* | 20.6 | 1.0 | -7.2 | 38.3 | 80.3*
O=C(c1cc(-c2cccnc2)nc2ccccc12)N1CCN(S(=O)(=O)c2cccs2)CC1 | · | · | · | · | -1.2 | · | ·
O=C(NCc1ccc(Cl)cc1)c1cnccn1 | 12.6 | -0.1 | -33.5 | 1.0 | -1.5 | 1.1 | ·
CC(=O)Nc1nc2ccc(Br)cc2s1 | 8.1 | 80.1* | 7.9 | 0.0 | -2.5 | -4.1 | 34.8
SMILES | Mcl1 Noxa PPI | L929 necroptosis | Mcl1-Bid inh | Mcl-1 Bim block | MCL1 BIM primary | TNF death inh | zVAD death conf
CCOc1cc(/C=C/C(=O)c2ccc(O)cc2)ccc1OCC(=O)N(C)C | 19.6 | 105.1* | -32.6 | -6.0 | -4.2 | 8.1 | 25.2
COCC1CCN(C(=O)C2CCC(=O)N(CCc3cccc(F)c3)C2)CC1 (stereo not given) | · | · | · | · | 4.3 | · | ·
CC(C)(C)c1ccc(C(=O)Nc2ccc(S(N)(=O)=O)cc2)cc1 | -6.2 | 83.2* | -0.9 | · | -3.2 | 0.1 | 34.2
O=C(CSc1nnc(NC2CCCCC2)s1)N1CCOCC1 | · | · | · | · | -20.3 | · | ·
Cc1cc2ncn(/N=C/c3cccnc3)c2cc1C | 1.5 | 76.3* | -8.9 | -6.0 | -0.3 | -2.0 | 35.8
COc1ccc(NC(=O)NC23CC4CC(CC(C4)C2)C3)cc1OC | 3.9 | 0.1 | -9.6 | -4.0 | 5.3 | -2.3 | ·
O=C(NCC(c1ccco1)N1CCN(c2ccccc2F)CC1)c1ccco1 (stereo not given) | · | · | · | · | 10.7 | · | ·
CC1CCN(C(=O)COC(=O)c2ccc3c(c2)OCO3)CC1 | -9.2 | 1.2 | -12.7 | 0.0 | 0.7 | 2.9 | ·
Cc1ccc(NC(=O)COC(=O)c2ccc3c(c2)NC(=O)C2CCCN32)cc1C (stereo not given) | 5.5 | 89.5* | 4.4 | 0.0 | · | -3.9 | 61.3*
COc1ccc(CNC(=O)C(C#N)c2nc3ccccc3nc2N2CCN(C)CC2)cc1 (stereo not given) | 19.8 | 0.4 | -58.9 | -3.0 | 2.8 | -0.6 | ·
COCCN(Cc1nc2ccccc2c(=O)[nH]1)C(=O)COc1c(C)cc(Cl)cc1C | · | · | · | · | -3.3 | · | ·
O=C(O)CCN1C(=O)/C(=C2\C(=O)N(Cc3ccc(F)cc3)c3ccccc32)SC1=S | · | · | · | · | 18.3 | · | ·
COC(=O)c1ccc(NC(=O)CCN2C(=O)C3CC=CCC3C2=O)cc1 (stereo not given) | · | · | · | · | -11.4 | · | ·
COc1ccc(-c2c(NC(=O)CC(C)C)n(C)c3ccccc3c2=O)cc1OC | · | · | · | · | 4.9 | · | ·
C1CCC(n2nnnc2CN2CCCC2)CC1 | 18.8 | -0.1 | 2.6 | 1.0 | 1.2 | -2.9 | ·
CC1=CC(=O)C(C(C)C)=C/C1=N\OC(=O)c1cccc2nc(C)oc12 | 24.0 | 87.4* | -1.8 | -10.0 | -2.5 | -1.8 | 3.6
COC(=O)c1ccc(NC(=O)CCN2CCOCC2)cc1 | · | · | · | · | 5.0 | · | ·
COc1ccc(-n2cnnc2SCC(=O)Nc2cc(C(C)(C)C)nn2-c2ccccc2)cc1 | -6.4 | 85.1* | -27.4 | 6.0 | -3.5 | 16.9 | 81.0*
CCN1C(=O)/C(=C2\C=Cc3cc(C)ccc3N2CC)OC1=S | -4.8 | -0.5 | 17.6 | -3.0 | 0.6 | -1.1 | ·
COCC(=O)n1nc(-c2ccccc2)nc1NCc1cccs1 | -3.2 | 81.6* | -14.5 | -2.0 | · | 3.1 | 17.6
Cc1coc(=N)n1CC(=O)c1ccc(Cl)cc1 | 12.1 | -1.1 | -26.1 | -2.0 | · | -0.4 | ·
CC1CCc2nc(NC(=O)C3CC3)sc2C1 (stereo not given) | 13.9 | 78.0* | 13.4 | -3.0 | -3.7 | -0.1 | 29.1
